Target: Integrin alpha-4 (Homo sapiens) (UniProt P13612)
Assay: inhibitors of fluorescent LDV binding to VLA-4 – cell-based, plate-based, flow cytometry, set 2, orthogonal assay, dose response (AID 588446)
Conditions: cells, LDV-FITC binding displacement; series mostly up to 66.7 µM; inhibition: at the top concentration;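 active means dose fit with top-dose inhibition above 36% and EC50 error under a fifth of EC50, and EC50 under 30 µM; inactive means the rest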

Chain of Integrin alpha-4 (Homo sapiens) (P13612 whole entry, looked up): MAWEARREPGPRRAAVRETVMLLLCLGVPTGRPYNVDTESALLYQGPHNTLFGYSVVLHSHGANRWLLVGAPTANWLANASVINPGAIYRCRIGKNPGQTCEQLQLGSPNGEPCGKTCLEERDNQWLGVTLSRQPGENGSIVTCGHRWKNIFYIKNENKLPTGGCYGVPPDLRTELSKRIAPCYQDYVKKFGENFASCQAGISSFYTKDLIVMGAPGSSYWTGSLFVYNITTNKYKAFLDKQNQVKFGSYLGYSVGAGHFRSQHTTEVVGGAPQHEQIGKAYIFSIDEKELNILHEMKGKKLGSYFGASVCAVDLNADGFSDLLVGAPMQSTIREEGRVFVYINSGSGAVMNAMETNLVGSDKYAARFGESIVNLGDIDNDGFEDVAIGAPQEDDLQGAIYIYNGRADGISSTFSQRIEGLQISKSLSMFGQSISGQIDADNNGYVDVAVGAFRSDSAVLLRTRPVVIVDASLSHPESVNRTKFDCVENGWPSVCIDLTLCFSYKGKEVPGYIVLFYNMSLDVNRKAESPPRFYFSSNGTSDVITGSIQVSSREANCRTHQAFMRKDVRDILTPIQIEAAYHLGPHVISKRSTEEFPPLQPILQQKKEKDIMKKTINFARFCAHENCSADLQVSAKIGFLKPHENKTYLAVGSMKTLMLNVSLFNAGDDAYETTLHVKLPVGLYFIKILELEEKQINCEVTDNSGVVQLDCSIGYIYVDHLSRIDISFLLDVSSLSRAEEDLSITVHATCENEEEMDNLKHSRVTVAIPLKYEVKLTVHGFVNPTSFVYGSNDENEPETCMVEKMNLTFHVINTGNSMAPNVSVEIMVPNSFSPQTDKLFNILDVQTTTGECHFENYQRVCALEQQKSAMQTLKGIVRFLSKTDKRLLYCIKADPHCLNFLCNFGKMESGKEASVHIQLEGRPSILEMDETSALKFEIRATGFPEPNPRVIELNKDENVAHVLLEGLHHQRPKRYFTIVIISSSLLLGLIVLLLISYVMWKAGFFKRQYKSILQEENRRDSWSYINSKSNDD

inhibition, inactive:
COCCn1c(C2CC(=O)N(Cc3ccco3)C2)nc2ccccc21 (centres undefined) 30.4
Cc1oc(-c2cccs2)nc1CN1C(=O)C2CC=CCC2C1=O (centres undefined) -24.5
COc1cc(OCc2ccccc2)ccc1CN1CCN(C)CC1 29.6
O=C(c1ccc(OCCN2CCCCC2)cc1)c1c(-c2ccc(O)cc2)sc2cc(O)ccc12 -53.4
Cc1cc(C(=O)N2CCCC2c2nc3ccccc3s2)on1 (centres undefined) 21.9
CN(Cc1ccco1)C(=O)c1ccc(-n2cnc3ccccc32)cc1 20.4
COCCn1c(C2CC(=O)N(c3ccccc3C)C2)nc2ccccc21 (centres undefined) -15
COc1ccc(-c2nn(Cc3ccccc3)cc2C(=O)N2CCC2)cc1 7.1
Cc1ccc(C)n1-c1ccc(C(=O)N(C)Cc2ccco2)cc1 38.8
COc1ccc(C2CCCN2C(=O)c2sccc2C)cc1OC (centres undefined) 30.2
COCC(=O)N1CCC2(CCCN(CCc3ccccc3)C2=O)C1 (centres undefined) 88.4
Cc1cc(C(=O)N2CCCC2c2ccc3c(c2)OCCO3)sc1C (centres undefined) 17
Cc1nc(C)c(C(=O)N2CCCC2c2nc3ccccc3s2)s1 (centres undefined) 14.2
CN1CC(c2nc3ccccc3n2CCOc2ccccc2)CC1=O (centres undefined) 33.1
O=C1C2CC=CCC2C(=O)N1Cc1csc(Cc2ccccc2)n1 (centres undefined) 12.2
CCOCCn1c(C2CC(=O)N(c3ccccc3)C2)nc2ccccc21 (centres undefined) 18.9
CSc1ccccc1OCc1cc(C(=O)N2CCCC2)no1 10.1
Cc1ccc(-c2nc(CN3C(=O)C4CC=CCC4C3=O)cs2)cc1 (centres undefined) 36.7
COc1ccccc1Cn1c(C2CC(=O)N(C)C2)nc2ccccc21 (centres undefined) 29.8
CCOc1ccccc1N1CC(c2nc3ccccc3n2C)CC1=O (centres undefined) 13.8
CCN1CC(c2nc3ccccc3n2CCOc2ccccc2)CC1=O (centres undefined) 7.23
CCN1CC(c2nc3ccccc3n2Cc2ccccc2)CC1=O (centres undefined) 5.84
CCn1c(C2CC(=O)N(CCc3ccccc3)C2)nc2ccccc21 (centres undefined) 82.5
CC(=O)N(C)Cc1nc2ccccc2n1CCOc1ccc(C)cc1 4.65
Cn1cc(C(=O)N2CCCC2c2nc3ccccc3s2)cn1 (centres undefined) 18.8
Cc1nc2ccccc2n1CCc1noc(COc2ccccc2)n1 17.5
COCCn1c(C2CC(=O)N(c3cccc(C)c3)C2)nc2ccccc21 (centres undefined) -7.74
CCn1c(C2CC(=O)N(c3ccccc3OC)C2)nc2ccccc21 (centres undefined) 29
COc1ccccc1N1CCN(CC(=O)c2ccc(F)cc2)CC1 13.7
